# Measured values: PubChem BioAssay (NCATS)
# Several values for one entry are separate records, joined by “and”; a condition that tells them apart may be missing. Identical values can stand only once. Results filed as inconclusive are left out. Unmarked numbers belong to inactive results. Activity calls are given as the source filed them. Calls come from the whole dose curve; as a rule, active = well fitted curve in the direction sought with a large enough effect; inconclusive = small, poorly fitted or top-dose-only effect, or another doubt; inactive = no such curve, though single readings can be large; an effect the other way counts as inactive or inconclusive.
# What was measured:
# [1] = Viability qHTS for spleen associated tyrosine kinase inhibitor (SYKi) drug resistant MV4-11 cells (AID 1963824); note: nearly all actives have a fitted effect of over 35% in size
# How it was run: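 SYK inhibitor-resistant MV4-11 AML cells, 500 per well, added to predispensed compounds and incubated 72 hr at 37 C, 5% CO2. Viability measured by CellTiter-Glo luminescence after 10 min at room temperature.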
# [2] = Cellular viability qHTS for adrenocortical cancer (ACC) cell line SW-13 (AID 1963989); settings: SW-13 ACC cells viability, CellTiter-Glo, 48 h; activity (max response): hits give low values; note: nearly all actives have a fitted effect of over 65% in size;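 for activity (max response): cells grown in serum-free medium with ITS supplement; % is set by controls: 0 for no effect and ±100 for the full control effect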
# How it was run: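 Here, serum-free SW-13 cultures were dosed up to 46 uM. Following 48 h, ATP-dependent luminescence (CellTiter-Glo) reported viable cells, and logistic modeling produced IC50 values.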
# [3] = Cellular viability qHTS for adrenocortical cancer (ACC) cell line NCI-H295R (AID 1963990); note: nearly all actives have a fitted effect of over 60% in size
# How it was run: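 Viability of NCI-H295R after 48 h of treatment (final up to 46 uM) measured through cellular ATP luminescence.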
# Potency is the fitted concentration of half-maximal effect.
SMILES,Potency [1],activity (max response) [2],Potency [3],Potency [2]
C/C=C/C=N/NC(=O)c1ccncc1,inactive,-0.764%,inactive,–
CC(=O)OCC(=O)[C@@]1(O)CCC2C3CCC4=CC(=O)CC[C@]4(C)C3[C@@H](O)C[C@@]21C (stereo partly specified),inactive,-1.87%,inactive,–
NCC(=O)Nc1cncc(-c2nn3c(=O)cc(N4CCNCC4)nc3s2)c1,inactive,-17.3%,inactive,–
Clc1ccccc1CN1CCc2sccc2C1,18.8 µM (active),1.55%,inactive,–
CS(=O)(=O)Nc1ccc([N+](=O)[O-])cc1Oc1ccccc1,14.8 µM (active),9.34% and -1.91%,inactive,–
O=C(Nc1ccc(C(=O)O)c(O)c1)c1ccccc1,inactive,1.55%,inactive,–
Cc1[nH]cnc1CN1CCN(C(=O)N[C@@H](CC(C)C)C(=O)O)[C@@H](Cc2ccccc2)C1=O,inactive,6.54%,inactive,–
O=C(O)Cc1ccccc1Oc1ccc(Cl)cc1Cl,inactive,4.63%,inactive,–
Cc1onc(-c2ccccc2)c1-c1ccc(S(N)(=O)=O)cc1,14.8 µM (active),-10.6% and -23.5%,inactive,–
Oc1ccc(Cl)cc1Cc1cc(Cl)ccc1O,11.9 µM (active),–,5.17 µM (active),5.17 µM (active)
Nc1ncnc2nc[nH]c12,inactive,2.49%,inactive,–
CCCC(=O)Nc1ccc(O)c(C(C)=O)c1,inactive,10.4%,inactive,–
CC(C)[C@H](CO)Nc1nc(Nc2ccc(C(=O)O)c(Cl)c2)c2ncn(C(C)C)c2n1,16.6 µM (active),10.6%,inactive,–
COc1cc(N2CCC(N3CCN(C)CC3)CC2)ccc1Nc1ncc(Cl)c(Nc2ccccc2P(C)(C)=O)n1,130 nM (active) and 23.5 nM (active),–,1.12 µM (active),1 µM (active)
C[C@]12CCC(=O)C=C1CC[C@@H]1[C@@H]2[C@@H](O)C[C@@]2(C)[C@H]1CC[C@]2(O)C(=O)COC(=O)CCC(=O)O,inactive,3.9%,inactive,–
Cc1ccsc1/C=C/C1=NCCCN1C,inactive,-3.84%,inactive,–
C=CC(=O)Nc1cc(N2CCN(CC)CC2)ccc1Nc1cc(N(C)C(=O)Nc2c(Cl)c(OC)cc(OC)c2Cl)ncn1,7.42 µM (active),-15%,inactive,–
Nc1ncccc1-c1nc2ccc(-c3ccccc3)nc2n1-c1ccc(C2(N)CCC2)cc1,5.25 µM (active),–,3.98 µM (active),25.1 µM (active)
CCOC(=O)[C@@](C)(N)Cc1ccc(O)c(O)c1,inactive,-4.97%,inactive,–
Cc1c(-c2c(-c3ccc(F)o3)sc3ncnc(O[C@@H](Cc4ccccc4OCc4ccnn4CC(F)(F)F)C(=O)O)c23)ccc(OCCN2CCN(C)CC2)c1Cl,0.0132 µM (active),–,1.58 µM (active),0.199 µM (active)
C[C@@H](C1=C(CCN(C)C)Cc2ccccc21)c1ccccn1,inactive,-0.59%,inactive,–
CNC(=O)Cn1cc(-c2ccc3c(c2)C(F)CC32NC(=O)N(CC(=O)N(Cc3ccc(F)cc3)[C@@H](C)C(F)(F)F)C2=O)cn1 (stereo partly specified),0.132 µM (active),8.67%,inactive,–
C#C[C@]1(O)CC[C@H]2[C@@H]3CCC4=CC(=O)CC[C@@H]4[C@H]3CC[C@@]21CC,9.34 µM (active),-2.48% and -7.29%,inactive,–
COc1cc(NS(C)(=O)=O)ccc1Nc1c2ccccc2nc2ccccc12,0.468 µM (active),–,8.91 µM (active),5.62 µM (active)
CN1CC[C@H](c2c(O)cc(O)c3c(=O)cc(-c4ccccc4Cl)oc23)[C@H](O)C1,0.299 µM (active),–,0.103 µM (active),0.184 µM (active)
CCNC(=O)NCCCOc1cccc(CN2CCCCC2)c1,inactive,-6.89%,inactive,–
c1cc(-c2cnn3cc(-c4ccc(N5CCNCC5)cc4)cnc23)c2cccnc2c1,0.92 µM (active),–,6.31 µM (active),22.4 µM (active)
c1ccc2sc(SN3CCOCC3)nc2c1,inactive,–,inactive,–
CCCOc1ccc2c(c1)CC[C@@H]1[C@@H]2CC[C@]2(C)C(OC)CC[C@@H]12 (stereo partly specified),inactive,13.8%,inactive,–
